PubChem BioAssay (Tox21)
Records with an inconclusive call do not appear. Active and inactive are the calls of the source. Unless noted, calls come from the whole dose curve; as a rule, active = well fitted curve in the direction sought with a large enough effect in the repeat runs; inconclusive = weak or mixed curves; inactive = no such curve, though single readings can be large; an effect the other way counts as inactive or inconclusive.

Assays:
[1] = qHTS assay to identify small molecule antagonists of the thyroid receptor (TR) signaling pathway (AID 743065); note: series mostly up to about 70 µM; nearly all actives have a fitted effect of over 55% in size
Outline: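 GH3.TRE-Luc rat pituitary cells carrying two TR response elements driving luciferase were plated for 4 h, given compound plus 1 nM T3 (final), and incubated 23.5 h at 37 C. ONE-Glo luminescence measured reporter inhibition; CellTiter-Fluor fluorescence tracked cytotoxicity.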

[2] = test system: thyroid hormone receptor (rat, GH3 cells); assay: qHTS assay to identify small molecule agonists of the thyroid receptor (TR) signaling pathway (AID 743066; calls by dose curve)
[3] = target: Estrogen receptor (Homo sapiens) (UniProt P03372); assay: qHTS assay to identify small molecule antagonists of the estrogen receptor alpha (ER-alpha) signaling pathway (AID 743069; active = well fitted curve in the direction sought with a large enough effect in the signal ratio in the repeat runs, not every such curve was filed as active; the % refers to the signal ratio)
Chain of Estrogen receptor (Homo sapiens) (P03372 whole entry, looked up): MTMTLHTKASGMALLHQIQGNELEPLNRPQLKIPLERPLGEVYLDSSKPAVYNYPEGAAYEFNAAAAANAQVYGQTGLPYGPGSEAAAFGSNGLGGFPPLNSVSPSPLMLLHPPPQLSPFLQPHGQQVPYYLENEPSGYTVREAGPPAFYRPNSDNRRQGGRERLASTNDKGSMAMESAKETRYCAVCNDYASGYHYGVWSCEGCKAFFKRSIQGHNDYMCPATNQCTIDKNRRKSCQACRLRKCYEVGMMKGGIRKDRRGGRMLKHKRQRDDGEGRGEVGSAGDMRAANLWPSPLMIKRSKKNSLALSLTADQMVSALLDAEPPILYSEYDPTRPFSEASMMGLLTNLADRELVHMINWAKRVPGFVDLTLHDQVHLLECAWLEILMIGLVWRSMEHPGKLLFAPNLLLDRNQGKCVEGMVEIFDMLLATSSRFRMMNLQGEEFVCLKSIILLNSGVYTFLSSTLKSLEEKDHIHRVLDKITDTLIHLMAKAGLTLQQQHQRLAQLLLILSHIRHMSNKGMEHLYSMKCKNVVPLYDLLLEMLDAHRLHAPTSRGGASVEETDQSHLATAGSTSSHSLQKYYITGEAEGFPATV
Outline: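 Estradiol-stimulated ER-alpha-UAS-bla HEK293 cells, 18 hr compound exposure at 37C. LiveBLAzer B/G substrate, 2 hr RT, fluorescence read.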

[4] = qHTS assay to identify small molecule antagonists of the estrogen receptor alpha (ER-alpha) signaling pathway - cell viability counter screen (AID 743074; calls by dose curve;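 note: HEK293 cells carrying ER-alpha-UAS-bla reporter stimulated with 17beta-estradiol; nearly all actives have a fitted effect of over 45% in size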)
[5] = target: Estrogen receptor (Homo sapiens) (UniProt P03372); assay: qHTS assay to identify small molecule agonists of the estrogen receptor alpha (ER-alpha) signaling pathway (AID 743075; calls by dose curve;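 note: HEK293 GripTite cells with ER-alpha and UAS-driven beta-lactamase reporter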)
[6] = target: Estrogen receptor (Homo sapiens) (UniProt P03372); assay: qHTS assay to identify small molecule agonists of the estrogen receptor alpha (ER-alpha) signaling pathway using the BG1 cell line (AID 743079); note: nearly all actives have a fitted effect of over 20% in size
[7] = qHTS assay to identify small molecule antagonists of the estrogen receptor alpha (ER-alpha) signaling pathway using the BG1 cell line (AID 743080; calls by dose curve;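 note: BG1 cells stimulated with 17beta-estradiol alongside compound; series mostly up to about 70 µM; nearly all actives have a fitted effect of over 25% in size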)
Outline: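 After 5 days in phenol-red-free 10% charcoal-stripped FBS medium, BG1-Luc-4E2 cells were seeded, left 24 h at 37 C, co-treated with compounds and 17beta-estradiol for 21.5 h, then assayed for viability and luciferase.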

[8] = qHTS assay to identify small molecule antagonists of the estrogen receptor alpha (ER-alpha) signaling pathway using the BG1 cell line - cell viability counter screen (AID 743081);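 note: compound given together with 17beta-estradiol as the ER stimulus; series mostly up to about 70 µM; nearly all actives have a fitted effect of over 45% in size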
Aromatase (Homo sapiens) = Aromatase (Homo sapiens) (UniProt P11511); assay: qHTS assay to identify aromatase inhibitors (AID 743083); note: series mostly up to about 70 µM; nearly all actives have a fitted effect of over 55% in size
Chain of Aromatase (Homo sapiens) (P11511 whole entry, looked up): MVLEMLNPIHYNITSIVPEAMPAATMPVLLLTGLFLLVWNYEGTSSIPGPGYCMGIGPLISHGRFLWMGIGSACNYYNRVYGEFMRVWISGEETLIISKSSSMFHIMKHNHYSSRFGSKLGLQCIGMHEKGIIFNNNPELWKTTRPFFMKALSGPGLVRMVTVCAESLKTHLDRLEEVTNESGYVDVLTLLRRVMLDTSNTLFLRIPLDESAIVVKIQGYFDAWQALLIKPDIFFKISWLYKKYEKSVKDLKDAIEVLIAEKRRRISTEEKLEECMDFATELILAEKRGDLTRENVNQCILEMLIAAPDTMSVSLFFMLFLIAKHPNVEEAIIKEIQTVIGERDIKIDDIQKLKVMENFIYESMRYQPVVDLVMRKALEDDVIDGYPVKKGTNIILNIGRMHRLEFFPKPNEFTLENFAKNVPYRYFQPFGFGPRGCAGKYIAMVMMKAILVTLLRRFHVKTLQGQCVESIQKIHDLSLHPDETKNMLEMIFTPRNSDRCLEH

[9] = qHTS assay to identify aromatase inhibitors - cell viability counter screen (AID 743084);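 note: cells stimulated with testosterone during compound exposure; nearly all actives have a fitted effect of over 55% in size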
[10] = target: Aryl hydrocarbon receptor (Homo sapiens) (UniProt P35869); assay: qHTS assay to identify small molecule that activate the aryl hydrocarbon receptor (AhR) signaling pathway (AID 743085);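 note: HG2L7.5c1 human HepG2 liver cells with stably integrated DRE-driven firefly reporter; series mostly up to about 70 µM; nearly all actives have a fitted effect of over 15% in size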
Chain of Aryl hydrocarbon receptor (Homo sapiens) (P35869 whole entry, looked up): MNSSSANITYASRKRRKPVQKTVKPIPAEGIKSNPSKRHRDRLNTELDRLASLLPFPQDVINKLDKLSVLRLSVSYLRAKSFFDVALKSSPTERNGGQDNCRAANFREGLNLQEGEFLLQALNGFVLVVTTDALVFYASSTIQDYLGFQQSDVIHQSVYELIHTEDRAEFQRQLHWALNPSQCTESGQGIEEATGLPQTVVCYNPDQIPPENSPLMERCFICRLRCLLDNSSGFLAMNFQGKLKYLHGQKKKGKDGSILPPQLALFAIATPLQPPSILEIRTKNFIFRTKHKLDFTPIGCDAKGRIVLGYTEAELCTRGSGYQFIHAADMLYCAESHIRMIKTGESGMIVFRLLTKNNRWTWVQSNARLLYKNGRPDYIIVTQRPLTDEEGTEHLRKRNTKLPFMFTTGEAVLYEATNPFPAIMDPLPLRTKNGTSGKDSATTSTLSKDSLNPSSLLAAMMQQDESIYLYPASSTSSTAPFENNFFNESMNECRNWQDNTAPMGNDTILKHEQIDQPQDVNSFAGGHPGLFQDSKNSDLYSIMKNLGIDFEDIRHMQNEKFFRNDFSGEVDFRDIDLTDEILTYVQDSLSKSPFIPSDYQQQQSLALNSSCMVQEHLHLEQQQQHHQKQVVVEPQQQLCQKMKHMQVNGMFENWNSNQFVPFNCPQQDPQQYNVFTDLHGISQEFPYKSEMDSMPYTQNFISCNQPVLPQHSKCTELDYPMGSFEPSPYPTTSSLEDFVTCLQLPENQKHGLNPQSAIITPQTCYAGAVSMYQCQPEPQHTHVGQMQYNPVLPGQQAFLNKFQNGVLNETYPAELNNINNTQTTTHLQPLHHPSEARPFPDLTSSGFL
Outline: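 24 h compound exposure, 37C, HepG2-derived HG2L7.5c1 cells with DRE-responsive luciferase. Readouts: fluorescence viability, then luminescence at room temperature after 30 min.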

[11] = qHTS assay to identify small molecule that activate the aryl hydrocarbon receptor (AhR) signaling pathway - cell viability counter screen (AID 743086);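 note: HepG2 liver cells carrying the AhR DRE luciferase reporter; series mostly up to about 70 µM; nearly all actives have a fitted effect of over 45% in size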
Outline: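 HepG2-AhR-luc (HG2L7.5c1) cells, 4000/well, were preincubated 5 h at 37C, exposed to compound in qHTS format for 24 hr at 37C, then given CellTiter-Fluor for 30 min; viability was read as fluorescence in the reporter wells.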

[12] = target: Peroxisome proliferator-activated receptor gamma (Homo sapiens) (UniProt P37231); assay: qHTS assay to identify small molecule agonists of the peroxisome proliferator-activated receptor gamma (PPARg) signaling pathway (AID 743094; active = well fitted activation curve with a large enough effect in the signal ratio in the repeat runs, not every such curve was filed as active; the % refers to the signal ratio)
Chain of Peroxisome proliferator-activated receptor gamma (Homo sapiens) (P37231 whole entry, looked up): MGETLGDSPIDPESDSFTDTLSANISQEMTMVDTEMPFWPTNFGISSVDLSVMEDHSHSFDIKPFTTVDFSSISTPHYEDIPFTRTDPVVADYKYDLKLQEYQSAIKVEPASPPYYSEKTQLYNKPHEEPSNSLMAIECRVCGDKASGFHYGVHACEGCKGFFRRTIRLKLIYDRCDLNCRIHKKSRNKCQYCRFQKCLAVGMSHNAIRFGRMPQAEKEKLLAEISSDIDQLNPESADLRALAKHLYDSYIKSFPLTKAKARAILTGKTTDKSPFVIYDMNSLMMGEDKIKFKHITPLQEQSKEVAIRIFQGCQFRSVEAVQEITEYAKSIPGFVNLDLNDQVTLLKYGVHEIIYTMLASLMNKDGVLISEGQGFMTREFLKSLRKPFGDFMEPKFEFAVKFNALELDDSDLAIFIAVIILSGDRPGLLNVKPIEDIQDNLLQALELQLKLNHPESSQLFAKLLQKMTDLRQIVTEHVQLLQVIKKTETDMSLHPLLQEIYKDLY
Outline: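 Quantitative HTS agonist mode: stable HEK293H line with UAS-beta-lactamase reporter under PPARg control, 17 h compound exposure at 37C, fluorescence after 1 h FRET substrate loading at room temperature.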

[13] = target: Peroxisome proliferator-activated receptor gamma (Homo sapiens) (UniProt P37231); assay: qHTS assay to identify small molecule antagonists of the peroxisome proliferator-activated receptor gamma (PPARg) signaling pathway (AID 743191; calls by dose curve; note: series mostly up to about 63 µM; nearly all actives have a fitted effect of over 30% in size)
Outline: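 GeneBLAzer PPARg UAS-bla HEK293H cells carrying a UAS-driven beta-lactamase reporter were plated at 3000 cells/well, preincubated 5 h at 37C, then given compound for 17 h at 37C; LiveBLAzer B/G FRET substrate was read after 1 h at room temperature.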

[14] = qHTS assay to identify small molecule antagonists of the peroxisome proliferator-activated receptor gamma (PPARg) signaling pathway - cell viability counter screen (AID 743194); note: nearly all actives have a fitted effect of over 55% in size
Outline: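 PPARg-UAS-bla HEK293H cells were plated, rested 5 h at 37 C, then treated with compounds plus rosiglitazone (50 nM final) for 17 h at 37 C; viability was then read by CellTiter-Glo luminescence after 30 min at room temperature.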

[15] = qHTS assay for small molecule agonists of the antioxidant response element (ARE) signaling pathway (AID 743202; active = well fitted activation curve with a large enough effect in the signal ratio in the repeat runs, not every such curve was filed as active; the % refers to the signal ratio)
Outline: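 Compounds delivered in DMSO to ARE-bla HepG2 cells (2,000 cells/well, pre-incubated 5 h) and left 16 h at 37 C. LiveBLAzer B/G FRET substrate then added for 2 h at RT before fluorescence reading.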

[16] = qHTS assay for small molecule agonists of the antioxidant response element (ARE) signaling pathway - cell viability counter screen (AID 743203; calls by dose curve; note: nearly all actives have a fitted effect of over 55% in size)
Outline: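 Seeded at 2,000 cells/well, ARE-bla HepG2 cells were incubated 5 hrs before compound addition. After 16 hrs of treatment at 37C with 5% CO2, CellTiter-Glo reagent was added and luminescence read 30 min later.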

[17] = qHTS assay for small molecule activators of the heat shock response signaling pathway - cell viability counter screen (AID 743209); note: nearly all actives have a fitted effect of over 50% in size
Outline: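 First, HSE-bla HeLa cells were seeded at 1500 cells/well and kept overnight at 37 C. Next, compounds were pinned in and incubated 5 h. After the FRET substrate step, CellTiter-Glo was added and luminescence read 30 min later.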

[18] = qHTS assay for small molecule activators of the heat shock response signaling pathway (AID 743210; active = well fitted activation curve with a large enough effect in the signal ratio in the repeat runs, with a control signal flat, not every such curve was filed as active; the % refers to the signal ratio;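 note: HeLa cells with beta-lactamase reporter driven by heat shock elements; series mostly up to about 63 µM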)
Outline: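 Reporter gene assay: HeLa cells stably bearing an HSE-bla construct, compound treatment 5 h at 37 C, LiveBLAzer substrate 2.5 h at RT, fluorescence intensity.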

[19] = qHTS assay to identify small molecule agonists of the peroxisome proliferator-activated receptor delta (PPARd) signaling pathway - cell viability counter screen (AID 743211); note: nearly all actives have a fitted effect of over 55% in size
Outline: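 Luminescent ATP viability assay (CellTiter-Glo, 30 min RT) in UAS-bla HEK293H cells carrying the PPAR delta reporter construct, 3000 cells/well, after a 17 h compound treatment at 37 C.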

Measured: Potency

CCN(CC)CCNC(=O)COc1ccc(Cl)cc1
inactive: all assays above

CCOc1ccc(OCC)c(Cl)c1
not listed: [14] | [18]
inactive: all other assays above

CO[Si](C)(C)OC
inactive: all assays above

CC(C)O
not listed: [17] | [18] | [19]
inactive: all other assays above

COc1ccc(S(=O)(=O)Nc2nnc(CC(C)C)s2)cc1
not listed: [13]
inactive: all other assays above

O=C1C=CC(=O)O1
inactive: all assays above

CC(C)OC(C)C
not listed: [15]
inactive: all other assays above

CCN(CC)CC1CCCCN1CC(=O)N1c2ccccc2C(=O)Nc2cccnc21 (stereo not given)
not listed: [18]
inactive: all other assays above

CC1(O)CSC(C)(O)CS1 (stereo not given)
not listed: [12] | [15]
inactive: all other assays above

CCC(=O)Nc1ccc(O)cc1
inactive: all assays above

Cc1cccc(C)c1NC(=O)CN1CCCCCC1
not listed: [13]
inactive: all other assays above

CCCCCCCCOC(=O)CCCCCCCCC(=O)OCCCCCCCC
not listed: [15]
inactive: all other assays above

CCCCC1CCC(=O)O1 (stereo not given)
inactive: all assays above

CC(C)(C)C1CCCCC1=O (stereo not given)
not listed: [12] | [13]
inactive: all other assays above

CC/C=C\CCOC(=O)CCCCC
not listed: [15]
inactive: all other assays above
